Reference: PubChem BioAssay (NCI)
About 79,000 compounds went through this panel and 15% of them were active in at least one assay; those are over-represented in the sample as a whole. Values without a mark were called inactive. Calls of active or inactive are those of the source. No stated cut-off is given here; in the data, active means growth inhibition above about 70%; inactive means the rest.

Columns and labels:
[1] = NCI Yeast Anticancer Drug Screen. Data for the rad50 strain (AID 155);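 further: 0% = growth of vehicle-only cultures of the same strain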; settings: S. cerevisiae rad50 strain growth inhibition; at 50.0 µM; active compounds read high
How it was run: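 Growth of the mutant yeast was measured after compound exposure and referenced to vehicle-treated cultures.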

[2] = NCI Yeast Anticancer Drug Screen. Data for the mec2-1 strain (AID 157); settings: S. cerevisiae mec2-1 strain, at 50.0 µM, active compounds read high
How it was run: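 Using mec2-1 yeast: add compound, measure growth, express inhibition versus vehicle-treated cultures.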

[3] = NCI Yeast Anticancer Drug Screen. Data for the cln2 rad14 strain (AID 165);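 further: 0% = growth equal to vehicle treated cultures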; settings: S. cerevisiae cln2 rad14 strain, at 50.0 µM, active compounds read high
How it was run: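 Yeast strain cln2 rad14, bearing defects in cell cycle control and DNA repair, serves as the test system; values reflect growth inhibition compared with vehicle.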

[4] = NCI Yeast Anticancer Drug Screen. Data for the bub3 strain (AID 167); settings: S. cerevisiae bub3 mutant strain, at 50.0 µM, active compounds read high
How it was run: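 Whole-cell yeast assay. The mutant strain was incubated with compounds, and growth inhibition was determined by comparison with vehicle-treated cells.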

[5] = NCI Yeast Anticancer Drug Screen. Data for the mlh1 rad18 strain (AID 175); settings: S. cerevisiae mlh1 rad18 strain growth inhibition; at 50.0 µM; active compounds read high
How it was run: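 Steps: expose repair-defective yeast to compound; measure growth; express inhibition against vehicle-treated controls.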

[6] = NCI Yeast Anticancer Drug Screen. Data for the sgs1 mgt1 strain (AID 161);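 further: 0% = growth of cultures given vehicle only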; settings: S. cerevisiae sgs1 mgt1 strain, at 50.0 µM, active compounds read high
How it was run: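 Growth of a repair-deficient yeast mutant was monitored after compound treatment and expressed as inhibition relative to vehicle-treated cultures.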

Structure (SMILES) | growth inhibition [1] | growth inhibition [2] | growth inhibition [3] | growth inhibition [4] | growth inhibition [5] | growth inhibition [6]
CN(C)c1ccc(C2(c3ccc(N(C)C)cc3)NNC(=O)c3cc(N(C)C)ccc32)cc1 | 21.4% | 5% | 16.8% | -3.15% | 1.8% | 
O=COCCCCCc1ccccc1 | -10.6% | -5.05% | 8.6% | -6.45% | -11% | 
CC(=O)NNc1nc(C)c(C(=O)/C=C/c2ccc(Cl)cc2)s1 | 44.2% | 12.7% | 27.4% | 19% | 30.2% | 
CCN1CCCN(CC)C1=O | 6.1% | 4.15% | -30.4% | -0.45% | 0.1% | 
CC(=O)C1CCCC(=O)/C=C/C(=O)O1 (stereo not given) | 3.4% | -12.8% | 5.8% | 11.5% | -18% | 
C[N+](C)(C)CC(=O)c1ccc[nH]1 | 2.1% | -11.2% | -0.8% | 1.4% | 13.1% | 
C/C=C/C=N/SC(c1ccccc1)(c1ccccc1)c1ccccc1 | 9.35% | -7% | 4.45% | -26.1% | 13.6% | 
O=C(O)C(O)c1ccc(Cl)c(Cl)c1 (stereo not given) | 29.4% | -24.3% | -13.3% | 15.8% | 11.1% | 
O=c1c(-c2ccccc2)nc2ccccc2n1CC1CCCN2CCCC[C@H]12 (stereo not given in full) | 3.9% | -10% | -38.9% | 22.7% | 19.4% | 
N=c1oc2cc(O)ccc2cc1C(=O)NCc1ccccc1 | 17.8% | 27.4% | 20.4% | -8.25% | -7.15% | 
COC(C)(C)C(Br)C(=O)OCC(=O)c1ccc(Br)cc1 (stereo not given) | 25.9% | -0.3% | 20.6% | 0.8% | 13.3% | 
COC(=O)c1cc2c(cc1N=Cc1ccccc1Cl)OCO2 | 0.45% | 4.3% | -1.65% | -0.85% | 6.35% | 
Cc1nc(N(C)C)oc(=O)c1Cc1ccccc1 | -0.9% | 18.6% | -8.8% | 20.6% | 6.2% | 
COC1=CC(=O)c2ccc3ccccc3c2C1=O | 86.7% (active) | 90.4% (active) | 88.8% (active) | 88.8% (active) | 86.5% (active) | 
CC1=C(O)C(=O)C2C(=O)C1C1Cc3ccccc3C21 (stereo not given) | -21.1% | -2.05% | -3.2% | -2.1% | -17.6% | 
Cc1ccc(C(=O)N/N=C/c2c(O)ccc3ccccc23)cc1 | -4.7% | 20.7% | -24.9% | 38.5% | 27.1% | 
c1ccc2c(c1)CCC(C1=NC3CCCCC3N1)=N2 (stereo not given) | -1.25% | 3.7% | -47.3% | 6.3% | 1.85% | 
CC(C)OP(=O)(O)CCl | -16.9% | -12.6% | -11.4% | -13.6% | -26.3% | 
N#CCCN(CCC#N)c1ccc(/C=C2\N=C(c3cc([N+](=O)[O-])ccc3Cl)N(S(=O)(=O)c3ccccc3)C2=O)cc1 | 23.2% | 16.3% | -47.4% | -1.35% | 28.1% | 
CCc1cccc(C)c1NC(=O)C(=O)CC(=O)CCCO | -37.6% | 21.7% | -27.9% | 0.05% | 25.4% | 
COC(=O)/C(=C/c1ccc(OC)cc1)C(C(=O)O)=C1CCCCC1 | 20.2% | 9.95% | 9.75% | 2.25% | -8.9% | 
COc1ccc(CNc2nc3ccccc3nc2C(=O)O)cc1OC | 1.9% | 18.6% | 7.25% | 9% | -12.5% | 
CC(C)N(C(=O)c1ncccc1C(=O)c1ccccn1)C(C)C | -11.4% | -5.65% | -5.2% | -5.85% | -5.05% | 
O=C(O)c1c(O)cc(=O)oc1-c1ccccc1Cl | -17.4% | -23.2% | -13.6% | -18.9% | -16.9% | 

Structure (SMILES) | growth inhibition [1] | growth inhibition [2] | growth inhibition [3] | growth inhibition [4] | growth inhibition [5] | growth inhibition [6]
Cc1c(Cl)cc(C(C)(C)C)c(O)c1Cc1c(C)c(Cl)cc(C(C)(C)C)c1O | 19.4% | -8.3% | 12.3% | 0% | 1.95% | 
CCc1ccc(N=Nc2c(F)c(F)c(N)c(F)c2F)cc1 | 6.1% | -11.3% | 2.85% | 0.55% | 14.3% | 
CC/C(=C\c1ccccc1OC)c1ccncc1 | 14.2% | -0.1% | 12.2% | 36.6% | 1.55% | 
COC(=O)C1CCC(=O)C(Sc2ccccc2)C1 (stereo not given) | 25.1% | -11.9% | 6% | 32.1% | 28.4% | 
O/N=C(/CN1CCOCC1)c1ccccc1 | -7.25% | 7.9% | -20.9% | 8.4% | 0% | 
N#Cc1c(-c2ccco2)cc(-c2ccccc2)[nH]c1=O | 31.8% | 8.1% | 33.3% | 9.7% | 25.6% | 
CC1CCCCC12OCCO2 (stereo not given) | -13.9% | -31.4% | 1.75% | -20.3% | -3.75% | 
Cc1c(-c2nc3ccccc3[nH]2)c(=O)n(-c2ccccc2)n1C | -70.2% | -38.1% | 7.25% | -10.4% | -38.9% | 
Nc1ccc(C(=O)O)cc1O | 13.7% | 14.2% | 20.4% | 9.65% | -7% | 
CCCNc1ncnc2ncn(C)c12 | 12.4% |  | 5.05% | 7.35% | 0.35% | -12.9%
COC(CN1C=C(Sc2ccccc2)CC1)OC | 49.2% |  | 13% | 27.5% | 56.2% | 32.3%
O=[N+]([O-])c1ccc(COP(=O)(OCc2ccc([N+](=O)[O-])cc2)OCc2ccc([N+](=O)[O-])cc2)cc1 | -8% |  | -46.5% | 25.3% | 4.75% | 2.9%
CC(=N\[O-])/C(C)=N/O.CC(=N\[O-])/C(C)=N/O.CCCc1ccncc1.[Cl-].[Cl-].[Rh+3] | -9.2% |  | 13.7% | -44.6% | 3.9% | -29.4%
O=C(Nc1nc(=S)[nH][nH]1)C(=O)C(C(=O)c1ccc2ccccc2c1)C1OC(=O)c2ccccc21 (stereo not given) | 28.6% |  | -14.3% | 3.75% | 28.8% | -6.5%
COc1cccc(/C=C/C(=O)c2sc(C(N)=S)nc2C)c1O | 14.2% |  | 25.9% | -3.75% | 7.6% | 5.2%
O=C(c1ccccc1)c1ccc2ccccc2c1C(=O)O | -8.25% |  | -69.3% | -5.65% | -17% | 4.85%
CCOC(=O)[C@H](C)OC(=O)[C@@](C)(NC(=O)c1ccccc1C(=O)OC)[C@@H]1NC=C(C(=O)OC)CS1 | -2.15% |  | 14.4% | 29% | 5.8% | 11.2%
C/C(=C\c1ccccc1)C(=O)C1C(c2ccccc2)CC(=O)C(C)C1c1ccccc1 (stereo not given) | -3.65% |  | -36.5% | -0.5% | 2.35% | -27.3%
CN(C)c1nc(N)c2ccc(Cl)cc2n1 | -8% |  | 0.85% | -8.05% | 8.7% | -7.15%
CC(=O)OC1(C(=O)OCC2CCCO2)CCCC1 (stereo not given) | -9.6% |  | -9.8% | 25.8% | 6.9% | -3.5%
Cn1c(=O)[nH]c2c(-c3ccccc3)n[nH]c2c1=O | 11.3% |  | -45.5% | 1.4% | 4.3% | 3.5%
N#CC(c1ccccc1)c1ccccn1 (stereo not given) | 5.9% |  | -9.2% | 5.5% | 2.75% | 8.75%
CCO/N=C(/N)c1ncn(Cc2ccccc2)c1NCC(OCC)OCC | -26.4% |  | 22.2% | -1% | -16.9% | -4.2%
